Data taken from PubChem BioAssay (NCATS).
Values joined by “and” are separate entries in the source; they are usually repeats but may differ in a detail not shown here. Equal entries are not always repeated. Inconclusive results are not listed. Entries that show only a call come without a potency. The source holds several records for some structures; these can differ, active in one and inactive in another. Active and inactive are the calls of the source. The call rests on the fitted dose curve; in most records, active means well fitted curve in the direction sought with a large enough effect; inconclusive means small, poorly fitted or top-dose-only effect, or another doubt; inactive means no such curve, though single readings can be large; an effect the other way counts as inactive or inconclusive.

assay: Identifying Small Molecule Inhibitors of Pancreatic Cancer Stem Cells (SN12C, Adherent) (AID 1259358); settings: viability/growth inhibition; series mostly up to 46.1 µM; viability (percent of control): at the top concentration;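 further: cell survival measured after 48 h of compound exposure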; further: potency means the concentration at half of the fitted maximal effect
Summary of the method: (§1)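 Luminescent ATP readout (CellTiter-Glo) quantifies surviving cells after a 48 h drug incubation. Normalization uses DMSO wells as no inhibition and media-only wells as full inhibition; bortezomib served as positive control.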

Row | SMILES | Potency | viability (percent of control)
1 | CS(=O)(=O)CCNCc1ccc(-c2ccc3ncnc(Nc4ccc(OCc5cccc(F)c5)c(Cl)c4)c3c2)o1 | 0.418 µM (active) | 
2 | CN(C)C(=N)N=C(N)N |  | 114% (inactive)
3 | Cn1ccc2cc3c(cc21)CCN3C(=O)Nc1cccnc1 |  | 81.2% (inactive)
4 | CC1(CN2CCC(n3c(=O)[nH]c4ccccc43)CC2)OCc2ccccc2-n2cccc21 (stereo not drawn) |  | 92.5% (inactive)
5 | COc1ccc(CCN(C)CCCC(C#N)(c2ccc(OC)c(OC)c2)C(C)C)cc1OC (stereo not drawn) |  | 95.7% (inactive)

assay: Identifying Small Molecule Inhibitors of Pancreatic Cancer Stem Cells (A278, Adherent) (AID 1259361); settings: series mostly up to 46.1 µM; viability (% of control): at the top concentration;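 further: viability read after 48 h compound exposure; nearly all actives have a fitted effect of over 35% in size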
Summary of the method: as §1

Row | SMILES | IC50 (viability decrease) | viability (% of control)
6 | O=c1c(O)c(-c2ccc(O)c(O)c2)oc2cc(O)cc(O)c12 | 29.6 µM (active) | 
7 | CN(C)C(=N)N=C(N)N |  | 113 (inactive)
8 | Cn1ccc2cc3c(cc21)CCN3C(=O)Nc1cccnc1 |  | 94.8 (inactive)
9 | COc1ccc(CCN(C)CCCC(C#N)(c2ccc(OC)c(OC)c2)C(C)C)cc1OC (stereo not drawn) |  | 78.3 (inactive)

assay: P-glycoprotein substrates identified in KB-3-1 adenocarcinoma cell line, qHTS therapeutic library screen (AID 1346986); settings: KB-3-1 parental cells viability, CellTiter-Glo, 72 h; series mostly up to 44.5 µM; activity change, negative = cytotoxicity: at the top concentration; further: nearly all actives have a fitted effect of over 60% in size
Summary of the method: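 72 h cell-killing screen, 500 cells/well, CellTiter-Glo luminescence. Paired lines KB-3-1/KB-8-5-11; P-gp dependence checked by tariquidar co-treatment and HEK-293 MDR-19 versus empty-vector cells.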

Row | SMILES | outcome | activity change, negative = cytotoxicity
10 | CC1(C)O[C@H]2CC(=O)OC[C@]23[C@H]2CC[C@@]4(C)[C@H](c5ccoc5)OC(=O)[C@H]5O[C@]54[C@]2(C)C(=O)C[C@@H]13 | inactive | 
11 | Nc1ccn([C@H]2CC[C@@H](CO)O2)c(=O)n1 | inactive | 
12 | CC1COc2c(N3CCN(C)CC3)c(F)cc3c(=O)c(C(=O)O)cn1c23 (stereo not drawn) | inactive | 
13 | O=C(c1ccc(OCCN2CCCCC2)cc1)c1c(-c2ccc(O)cc2)sc2cc(O)ccc12 |  | -59.3% (inactive)
14 | CN(C)C(=N)N=C(N)N | inactive [setting not given] | 
15 | Cc1ccc(-c2cc(C(F)(F)F)nn2-c2ccc(S(N)(=O)=O)cc2)cc1 | inactive | 
16 | Nc1c2c(nc3ccccc13)CCCC2 | inactive | 
17 | O=c1c(-c2ccc(O)cc2)coc2cc(O)cc(O)c12 | inactive | 
18 | CC(C)(C)C(=O)Oc1ccc(S(=O)(=O)Nc2ccccc2C(=O)NCC(=O)O)cc1 | inactive | 
19 | NCCc1cnc[nH]1 | inactive | 
20 | CN(C)CCOC(c1ccccc1)c1ccccc1 | inactive | 
21 | O=C1N(c2ccccc2)c2ccccc2C1(Cc1ccncc1)Cc1ccncc1 | inactive | 
22 | CC(C)(Oc1ccc(C2CC2(Cl)Cl)cc1)C(=O)O (stereo not drawn) | inactive [at 93.4 µM] | 
23 | Cc1cn([C@H]2C=C[C@@H](CO)O2)c(=O)[nH]c1=O | inactive [at 93.4 µM] | 

assay: P-glycoprotein substrates identified in KB-8-5-11 adenocarcinoma cell line, qHTS therapeutic library screen (AID 1346987); settings: KB-8-5-11 (P-gp overexpressing) viability, CellTiter-Glo, 72 h; series mostly up to 44.5 µM; activity change, negative = cytotoxicity: at the top concentration; further: nearly all actives have a fitted effect of over 65% in size; further: potency means the concentration at half of the fitted maximal effect
Summary of the method: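 Compounds are pinned in dose-response onto KB-8-5-11 cells (500 cells/well, colchicine-free medium) and left 72 h at 37 degree C. CellTiter-Glo luminescence then yields AC50 values.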

Row | SMILES | Potency | activity change, negative = cytotoxicity | outcome
24 | CC1(C)O[C@H]2CC(=O)OC[C@]23[C@H]2CC[C@@]4(C)[C@H](c5ccoc5)OC(=O)[C@H]5O[C@]54[C@]2(C)C(=O)C[C@@H]13 | inactive |  | 
25 | O=c1c(O)c(-c2ccc(O)c(O)c2)oc2cc(O)cc(O)c12 |  | -29.3% (inactive) | 
26 | CN(C)CCC=C1c2ccccc2C=Cc2ccccc21 |  | -26.6% (inactive) | 
27 | O=C1c2c(O)ccc(O)c2C(=O)c2c(NCCNCCO)ccc(NCCNCCO)c21 | 5.26 µM (active) |  | 
28 | Nc1ccn([C@H]2CC[C@@H](CO)O2)c(=O)n1 | inactive |  | 
29 | Nc1nnc(-c2cccc(Cl)c2Cl)c(N)n1 | inactive |  | 
30 | C[C@@H]1CC(=O)NN=C1c1ccc(NN=C(C#N)C#N)cc1 |  | -5.52% (inactive) | 
31 | CC1COc2c(N3CCN(C)CC3)c(F)cc3c(=O)c(C(=O)O)cn1c23 (stereo not drawn) | inactive |  | 
32 | CS(=O)(=O)CCNCc1ccc(-c2ccc3ncnc(Nc4ccc(OCc5cccc(F)c5)c(Cl)c4)c3c2)o1 | 18.7 µM (active) and inactive and 20.6 µM (active) |  | 
33 | CN(C)C(=N)N=C(N)N |  |  | inactive [setting not given]
34 | CN(C)CCCN1c2ccccc2CCc2ccc(Cl)cc21 | 20.9 µM (active) |  | 
35 | CC[C@@]1(O)C(=O)OCc2c1cc1n(c2=O)Cc2cc3c(CN(C)C)c(O)ccc3nc2-1 | 5.9 µM (active) and 8.2 µM (active) |  | 
36 | O=C(CCCN1CCC(O)(c2ccc(Cl)cc2)CC1)c1ccc(F)cc1 | 18.4 µM (active) |  | 
37 | O=c1c(-c2ccc(O)cc2)coc2cc(O)cc(O)c12 |  |  | inactive
38 | CC(C)(C)C(=O)Oc1ccc(S(=O)(=O)Nc2ccccc2C(=O)NCC(=O)O)cc1 | inactive |  | 
39 | Cn1ccc2cc3c(cc21)CCN3C(=O)Nc1cccnc1 |  |  | inactive
40 | COc1ccc2[nH]cc(CCNC(C)=O)c2c1 | inactive |  | 
41 | NCCc1cnc[nH]1 | inactive |  | 
42 | CCOC(=O)Nc1ccc(NCc2ccc(F)cc2)nc1N | inactive |  | 
43 | CC(=O)OCC(CCn1cnc2cnc(N)nc21)COC(C)=O | inactive |  | 
44 | CN(C)CCOC(c1ccccc1)c1ccccc1 | inactive |  | 
45 | O=C1N(c2ccccc2)c2ccccc2C1(Cc1ccncc1)Cc1ccncc1 | inactive |  | 
46 | CC(C)(Oc1ccc(C2CC2(Cl)Cl)cc1)C(=O)O (stereo not drawn) |  | 9.24% [at 93.4 µM] (inactive) | 
47 | NC(CO)C(=O)NNCc1ccc(O)c(O)c1O (stereo not drawn) | inactive |  | 
48 | CC1(CN2CCC(n3c(=O)[nH]c4ccccc43)CC2)OCc2ccccc2-n2cccc21 (stereo not drawn) |  | -16.8% (inactive) | 
